{
  "source": "PubChem BioAssay AID1566",
  "about": "(Sanford-Burnham Center for Chemical Genomics, 2009)",
  "note": "The whole screen tested about 290,000 compounds, of which about 1,800 (0.62%) were called active. The sample holds actives, similar compounds and a random draw of the others, so the mix is not that of the screen. Unmarked numbers belong to inactive results. Cut-off read from the data, not from the text of the source: active = inhibition above about 50%; inactive = the rest.",
  "data": [
    {"experiment": "inhibition of NOD2-driven NF-kB reporter – cell-based, luminescence, uHTS, HEK293 (AID 1566)", "conditions": "HEK293 NOD2/NF-kB luciferase reporter, at 4 µM, active compounds read high", "values": [
      {"smiles": "Cc1cccc(Nc2ncnc(N)c2[N+](=O)[O-])n1", "inhibition": "32%"},
      {"smiles": "COc1ccc(Nc2cc3n(c(=O)n2)CCc2cc(OC)c(OC)cc2-3)cc1", "inhibition": "-35.6%"},
      {"smiles": "Cc1cc(C2=NNC(=NCCc3ccccc3)SC2)c(C)n1CC1CCCO1", "note": "(stereo not given)", "inhibition": "-32.5%"},
      {"smiles": "Oc1ccc(N=Nc2ccc3c(c2)OCCO3)c(O)c1", "inhibition": "-142%"},
      {"smiles": "Cc1ccc(-c2noc(C3CCCN(C(=O)c4ccc(Cl)cc4)C3)n2)o1", "note": "(stereo not given)", "inhibition": "-1.8%"},
      {"smiles": "C/C(Cn1nnc([N+](=O)[O-])n1)=N\\NC(=O)c1cccc(Cl)c1", "inhibition": "48.8%"},
      {"smiles": "CCOc1ccc(/C=N/n2c(C)nnc2C)cc1OC", "inhibition": "8%"},
      {"smiles": "COc1ccc(N(CC(=O)NCCC2=CCCCC2)S(=O)(=O)c2ccccc2)c(OC)c1", "inhibition": "1.9%"},
      {"smiles": "OCCN1CCN(CC(O)COc2ccc(C34CC5CC(CC(C5)C3)C4)cc2)CC1", "note": "(stereo not given)", "inhibition": "6%"},
      {"smiles": "CCCC(=O)NC(c1ccc(C(C)C)cc1)c1ccc2cccnc2c1O", "note": "(stereo not given)", "inhibition": "21.9%"},
      {"smiles": "C=CCSc1nc2sc(C)c(C)c2c(=O)[nH]1", "inhibition": "7.9%"},
      {"smiles": "Cc1ccc[n+](C(C)C(=O)c2ccc(-c3ccccc3)cc2)c1", "note": "(stereo not given)", "inhibition": "23.2%"},
      {"smiles": "O=C(NCCNc1ccc(Cl)cc1[N+](=O)[O-])c1ccccc1F", "inhibition": "-16.6%"},
      {"smiles": "Cc1ccc(C(=O)CSc2ncnc3sc4c(c23)CCCC4)cc1", "inhibition": "30.2%"},
      {"smiles": "Cc1no[n+]([O-])c1COc1ccc(/C=N/n2nnnc2N)cc1", "inhibition": "-31%"},
      {"smiles": "O=C(Oc1ccc(Cl)c2cccnc12)c1cccc([N+](=O)[O-])c1", "inhibition": "13.8%"},
      {"smiles": "CCOC(=O)c1sc2nc(C)nc(NCc3ccc(Cl)cc3)c2c1C", "inhibition": "51.3% (active)"},
      {"smiles": "CCCC(=O)NC(c1ccc(C)cc1)c1ccc2cccnc2c1O", "note": "(stereo not given)", "inhibition": "13%"},
      {"smiles": "Cc1ccc(S(=O)(=O)N/N=C\\c2ccc([N+](=O)[O-])o2)cc1", "inhibition": "13.4%"},
      {"smiles": "CC1(C)N=C(N)N=C(N)N1c1ccc(Oc2ccc(Cl)cc2)c(Cl)c1", "inhibition": "58.7% (active)"},
      {"smiles": "O=C(CCc1ccccc1Cl)Nc1cccc(S(=O)(=O)N2CCCC2)c1", "inhibition": "4%"},
      {"smiles": "Cc1ccc(CCNC(=O)C23C[C@H]4C[C@@H](C2)CC(n2nnc(C)n2)(C4)C3)cc1", "inhibition": "8.2%"},
      {"smiles": "CC(=C/c1ccccc1)/C=N/Nc1nc(N2CCOCC2)nc(N2CCOCC2)n1", "inhibition": "-9.3%"},
      {"smiles": "O=C(Nc1cccc([N+](=O)[O-])c1)Nc1ccc2c(c1)CCC2", "inhibition": "-35.7%"},
      {"smiles": "COc1ccccc1N/N=C/c1c(CO)cnc(C)c1O", "inhibition": "-3.8%"},
      {"smiles": "O=C(Cc1c(Cl)cccc1Cl)Nc1ccncc1Cl", "inhibition": "13.2%"},
      {"smiles": "Cc1cccnc1Nc1ncnc(N)c1[N+](=O)[O-]", "inhibition": "3.6%"},
      {"smiles": "COc1ccc(NC(=O)CSc2ccc(-c3sc(C)nc3C)nn2)cc1OC", "inhibition": "5.8%"},
      {"smiles": "CN1C(=O)/C(=C/c2ccc(OCc3ccc(C(=O)O)cc3)c(Cl)c2)NC1=S", "inhibition": "33.9%"},
      {"smiles": "O=C(CCS(=O)(=O)c1ccccc1)NC1CCCCC1", "inhibition": "-43.9%"},
      {"smiles": "CCOC(=O)c1sc2ccccc2c1OC(=O)c1ccccc1", "inhibition": "27.7%"},
      {"smiles": "OCCNc1ncnc2ccc(Br)cc12", "inhibition": "23%"},
      {"smiles": "NS(=O)(=O)c1ccc(CCNC(=O)c2cc(-c3ccc(Br)cc3)nc3ccccc23)cc1", "inhibition": "-18.4%"},
      {"smiles": "Nn1c(-c2ccc(F)cc2)nc2ccccc2c1=O", "inhibition": "12.9%"},
      {"smiles": "Cc1ccc(NC(=O)C2CCN(S(=O)(=O)c3ccc4c(c3)NC(=O)C(C)S4)CC2)cc1C", "note": "(stereo not given)", "inhibition": "16.5%"},
      {"smiles": "Cc1ccc2[nH]c(=O)c3cc(C(=O)N(C)C4CCCCC4)sc3c2c1", "inhibition": "56.8% (active)"},
      {"smiles": "CN(C)S(=O)(=O)c1cccc(NC(=O)c2cnccn2)c1", "inhibition": "6.9%"},
      {"smiles": "Cc1cc2c(s1)c1cnn(Cc3ccccc3F)c(=O)c1n2C", "inhibition": "10.1%"},
      {"smiles": "CCOC(=O)C1CCN(c2ncnc3c2cnn3-c2ccc(Cl)cc2)CC1", "inhibition": "57.5% (active)"},
      {"smiles": "CCN(CC)c1ccc(/C=N/Nc2nc3ccccc3[nH]2)c(O)c1", "inhibition": "-63.5%"},
      {"smiles": "C=CCc1cccc2cc(C(=O)O)c(=O)oc12", "inhibition": "-2.5%"},
      {"smiles": "CCOC(=O)CSc1nc2sc3c(c2c(=O)[nH]1)CCCC3", "inhibition": "8.9%"},
      {"smiles": "COc1ccccc1N1CCN(C(=O)c2cc(C(=O)N3CCN(c4ccccc4OC)CC3)cc([N+](=O)[O-])c2)CC1", "inhibition": "3.5%"},
      {"smiles": "CC(c1cccnc1)N(C(=O)Nc1ccccc1)C1CCCCC1", "note": "(stereo not given)", "inhibition": "-11.5%"},
      {"smiles": "O=C(NC1CCCN(CCc2ccccc2)C1)c1c(F)cccc1F", "note": "(stereo not given)", "inhibition": "4.3%"},
      {"smiles": "Cc1ccc(C(=O)CSc2nnc3ccccn23)c(C)c1", "inhibition": "-52.8%"},
      {"smiles": "Cc1ccc(S(=O)(=O)C(C#N)c2nc3ccccc3nc2N2CCCCC2)cc1", "note": "(stereo not given)", "inhibition": "7.4%"},
      {"smiles": "CCOc1ccc(N2C(N)=NC(N)=NC2(C)C)cc1", "inhibition": "-5.6%"},
      {"smiles": "Cc1c(CCC(=O)O)c(=O)oc2c(C)c3occ(-c4ccc(Br)cc4)c3cc12", "inhibition": "41%"},
      {"smiles": "COc1ccc(OCC(=O)Nc2cc(-c3nn(C)c(=O)c4ccccc34)ccc2OC)cc1", "inhibition": "46.6%"},
      {"smiles": "COc1ccccc1CNC(=O)N1CCN(c2ccccc2C)CC1", "inhibition": "71% (active)"},
      {"smiles": "Clc1ccc(-n2ncc3c(N4CCCC4)ncnc32)cc1", "inhibition": "17.1%"},
      {"smiles": "O=C(Nc1c(F)cc(F)cc1Br)c1cccnc1", "inhibition": "-9.2%"},
      {"smiles": "COC(=O)COc1ccc(S(=O)(=O)Nc2cc([N+](=O)[O-])ccc2C)cc1", "inhibition": "8.7%"},
      {"smiles": "CCCSc1nnc(CSc2nc3ccccc3s2)n1-c1ccccc1", "inhibition": "2.7%"},
      {"smiles": "COc1ccc(/C=C2\\CC/C(=C\\c3ccc(OC)cc3OC)C2=O)c(OC)c1", "inhibition": "-4.6%"},
      {"smiles": "COc1ccc(-c2[nH]ncc2CN2CCN(c3ccccn3)CC2)c(OC)c1", "inhibition": "11.3%"},
      {"smiles": "COc1ccc(S(=O)(=O)N(C)c2ccc(C(=O)N3CCN(c4ccccc4)CC3)cc2)cc1OC", "inhibition": "7.6%"},
      {"smiles": "COc1ccc(CNCCNC(=O)c2nonc2N)cc1OC", "inhibition": "11.4%"},
      {"smiles": "COC(=O)CSc1nnc(CNC(=O)c2ccc(S(=O)(=O)N3CCCCC3)cc2)n1C", "inhibition": "12.8%"},
      {"smiles": "CC(=O)c1cccc(NC(=O)N2CCCCCC2)c1", "inhibition": "6.3%"},
      {"smiles": "Cc1ccc2[nH]c3c(NCc4ccccc4)ncnc3c2c1", "inhibition": "39.4%"},
      {"smiles": "CS(=O)(=O)c1cc([N+](=O)[O-])c(Sc2nc3ccccc3[nH]2)c([N+](=O)[O-])c1", "inhibition": "4.3%"},
      {"smiles": "COc1ccc(CCNC(=O)Nc2cccc([N+](=O)[O-])c2)cc1", "inhibition": "79.5% (active)"},
      {"smiles": "CCC(=O)c1ccccc1OCCN1CCN(Cc2ccccc2)CC1", "inhibition": "2.5%"},
      {"smiles": "Cc1ccc(S(=O)(=O)N(CC(=O)NCCSCc2ccco2)c2ccc(F)cc2)cc1", "inhibition": "-2.2%"},
      {"smiles": "Cc1sc2nc3c(C(=O)N4CCN(c5ccccn5)CC4)cccn3c(=O)c2c1C", "inhibition": "3.3%"},
      {"smiles": "Nc1ncc(-c2ccccc2)c(-c2ccc(OCc3ccccc3)cc2O)n1", "inhibition": "13.4%"},
      {"smiles": "O=C(Nc1ccncc1)c1c(F)c(F)c(F)c(F)c1F", "inhibition": "8.8%"},
      {"smiles": "Cc1cc(NC(=O)CSc2nc3ccccc3c(=O)n2Cc2ccccc2)no1", "inhibition": "9.6%"}
    ]}
  ]
}
